Source: PubChem BioAssay AID504725 (Broad Institute, 2011)
Potency and affinity values are given separately. Active and inactive are the calls of the source. The rule behind the calls is not given here.

molecular target: KSHV LANA C-terminal domain (residues 932-1162) binding to LBS DNA (UniProt O40947); assay: KSHV LANA DNA-binding disruption – biochemical, fluorescence polarization, cherry-picked samples, dose response (AID 504725); conditions: MBP-C-LANA / FAM-LBS DNA fluorescence polarization, percent change from plate compound-well median; series mostly up to 35 µM

outcome, inactive:
O=C(Nc1cc(Cl)ccc1-n1cncn1)c1cccs1
O=C(O)/C=C/C(=O)Nc1ccc(Cc2ccc(NC(=O)/C=C/C(=O)O)cc2)cc1
Nc1ccc2c(O)cc(S(=O)(=O)O)cc2c1
Cn1c(=O)c2c(nc(N/N=C/c3ccc(OC(=O)c4ccco4)cc3)n2Cc2ccc(F)cc2)n(C)c1=O
CCc1nnc(NC(=O)c2cccc(S(=O)(=O)N(C)c3ccccc3)c2)s1
COc1ccc(Cn2nnc3c(=O)[nH]c(C4CCCN(C(=O)c5ccccc5)C4)nc32)cc1 (stereo not drawn)
Cc1cc(NC(=O)CCC(=O)N(CCC(C)C)C(C(=O)NC2CCCC2)c2cccnc2)no1 (stereo not drawn)
O=[N+]([O-])c1cc(-n2cnnn2)ccc1N1CCC(Cc2ccccc2)CC1
COc1ccc(CCNC(=O)CCCNC(=O)Cn2cnc3sc(C)c(C)c3c2=O)cc1OC
CCCCN(C(=O)C(C)Oc1ccc(Br)cc1)c1c(N)n(CC(C)C)c(=O)[nH]c1=O (stereo not drawn)
Cc1c(C)n(Cc2ccccc2)c2ncnc(Cl)c12
O=c1nc(N2CCOCC2)ccn1-c1nc(-c2ccccc2)sc1-c1ccccc1
CN1CCN(CCCNC(=O)c2cc3c(-c4ccc(Cl)cc4)nn(C)c3s2)CC1
CCNc1nc(NC(C)C)nc(NS(=O)(=O)c2ccc(N)cc2)n1
O=C(CCN1C(=O)/C(=C/c2ccco2)SC1=S)Nc1ccc(C(=O)O)c(O)c1
COc1cc(SC)ccc1C(=O)Nc1nc(C)cs1
O=C(O)C1(c2ccccc2)CCN(S(=O)(=O)c2ccc(Cl)s2)CC1
Cc1nc2c(=O)[nH]c(=S)[nH]c2[nH]c1=O
COc1cc(SC)ccc1C(=O)OCC(=O)N1CCN(C(C)=O)CC1
CC1Cc2ccccc2N1C(=O)CCS(=O)(=O)c1cccs1 (stereo not drawn)
O=[N+]([O-])c1cccc(CSc2nc3ccccc3[nH]2)c1
O=C(O)CN1C(=O)/C(=C\c2cc(Br)ccc2OCc2ccc([N+](=O)[O-])cc2)SC1=S
CNC(=S)Nc1cccc(C(=O)OC)c1
COc1ccc(-c2nc(C(=O)O)cs2)cc1OC
COc1ccc(NC(=O)COC(=O)c2c(-c3ccccc3)noc2C)cc1
Cc1noc(C)c1CSCC(=O)Nc1nc2c(F)cc(F)cc2s1
C=C1c2cccc(O)c2C(O)=C2C(=O)[C@]3(O)C(O)=C(C(N)=O)C(=O)[C@@H](N(C)C)[C@@H]3[C@@H](O)[C@H]12
CCn1c(-c2ccc([N+](=O)[O-])cc2)n[nH]c1=S
COc1cccc(NC(=O)N(CCN(C)C)C(C)c2cccnc2)c1 (stereo not drawn)
COC(=O)Cn1c(=NC(=O)c2sc3ccccc3c2Cl)sc2cc(S(N)(=O)=O)ccc21
COc1cccc(-c2cc(C(=O)N3CCN(S(=O)(=O)c4ccccc4)CC3)[nH]n2)c1
CCOC(=O)[C@H]1[C@H]2COc3cc(OC)ccc3[C@@H]2N2C(=O)CN(Cc3ccc(OC)cc3)C(=O)[C@@]12C
CC(C)[C@H](NC(=O)c1ccccc1F)C(=O)NC1CCCCCCC1
CC(C)N(C(=S)Nc1cccnc1)c1ccccc1
COc1cccc(OCCCn2cc(/C=C3/C(=N)N4C=C(C)SC4=NC3=O)c3ccccc32)c1
CN(C)c1ccc(/C=C/C(=O)c2ccc(O)cc2)cc1[N+](=O)[O-]
CCCN(CCC)C(=O)C1c2ccccc2Oc2ccccc21
O=C1CN=C(Nc2ccccc2Cl)N1Cc1ccc2c(c1)OCO2
